# Source: PubChem BioAssay
# Nrf2 ARE act – Nrf2 pathway activation; AREc32 ARE-luciferase reporter (MCF7-derived line), luminescence, 24 h; Potency, µM (highest dose often 46.1 µM), for the others: top-dose activation, actives largely listed as activators; actives 0.31% (n = 410,000); AID 624171; also: potency is read from the fitted curve at half-maximal effect; % of control where 0% means no effect; nearly all actives have a fitted effect of over 65% in size
#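 Luminescent ARE reporter assay in AREc32_Fluc cells: overnight plating at 37 deg C, 24 hr compound incubation, Steady-Glo added, 30 min RT before reading.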
# IL-2 act – activators of IL-2; IL-2 activation reporter assay, cell-based qHTS; stimulated with anti-CD3/CD4/CD28 beads; in transgenic mouse T cells; activation, % (series mostly up to about 46 µM); actives 0.065% (n = 360,000); in the data active = activation above about 50%; inconclusive = mostly about 30% to 49%; also: 0% is about no effect
#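 Screening format: compound pinned onto unstimulated transgenic mouse T cells, 60 min incubation, then anti-CD3/anti-CD4/anti-CD28 bead stimulation for 18 hours at 37 degrees C, followed by EGFP and DsRed detection.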
# BCR signal inh – blocks chronic active B-cell receptor signaling. Potency, µM (top dose mostly 46.1 µM), without a hit: at the highest dose activity change, negative = inhibition, most hits filed as inhibitors. ABC-DLBCL IkBa-CBG/CBR reporter, luminescence ratio, 4 h. actives 0.05% (n = 340,000). AID 493014; active = well fitted inhibition curve with a large enough effect in the signal ratio, with a control signal flat, not every such curve was filed as active; inconclusive = small, poorly fitted or top-dose-only effect, or effect the other way, or a change in a side signal; the % refers to the signal ratio;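 also: potency is read from the fitted curve at half-maximal effect; plate controls were basal doxycycline-induced cells for no effect and cells given 10 µM MG132 for full effect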
#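 TMD8 human ABC-DLBCL cells with doxycycline-inducible IκBα–green luciferase fusion and unfused red luciferase, in 0.5% FBS medium; compounds up to 46 uM, 4 h at 37C. Green/red luminescence ratio, filter-overlap corrected, fitted to concentration-response curves.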
# N370S GC mod – inhibits or activates N370S mutant glucocerebrosidase; P04062; N370S GC spleen homogenate, 4MU-glucoside fluorescence; Potency, µM (titrated, usually from 59.4 µM), without a hit: top-dose activity change, negative = inhibition, usual class: inhibitors; actives 0.092% (n = 330,000); AID 2101;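 also: potency is read from the fitted curve at half-maximal effect; 0% = full enzyme activity and -100% = no enzyme basal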
# BRCA1 expr up – activators of BRCA1 expression. MCF7-BRCA1-FFLuc reporter, luminescence, 48 h; response scale: scaled: vehicle 0%, 10 µM genistein 100%. AID 624202. Potency, µM (top dose mostly 46.1 µM), for the others: at the top dose activation, most hits filed as activators. actives 1.1% (n = 380,000); also: potency is read from the fitted curve at half-maximal effect; nearly all actives have a fitted effect of over 80% in size
#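 First, MCF7-BRCA1-FFLuc cells (2000/well) attach for 2 h; next, compounds are pin-added and incubated 48 h at 37 °C; finally, luciferase reagent is added and luminescence read after 15 min.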
# a7 integrin act – activators of alpha7 integrin expression for muscular dystrophy; alpha7betagal myoblasts, beta-gal FDG fluorescence, 48 h; actives 0.064% (n = 350,000); Potency, µM (series often up to 38.3 µM), for the others: at the top dose activation, hits mostly activators;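 also: potency is read from the fitted curve at half-maximal effect; 100% = response of the positive control SU9516; nearly all actives have a fitted effect of over 60% in size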
#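 Alpha7betagal+/- myoblasts (passage 13) were plated 16-24 hr, then exposed to compounds (1:260 dilution of DMSO stock) for 48 hours at 37C. After MPER lysis, β-galactosidase reporter activity was read as FDG fluorescence (ex 480/em 540) after 30 minutes.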
# * marks the source's active call; other numbers are inactive results; ? = inconclusive; nt = no result given; [ ] = remark or other dose. Only some compounds are listed: those with a hit (about 1.4% of all), similar ones and a draw of the others. Unless noted, calls follow the shape of the dose curve; as a rule, active = well fitted curve in the direction sought with a large enough effect; inconclusive = small, poorly fitted or top-dose-only effect, or another doubt; inactive = no such curve, though single readings can be large; an effect the other way counts as inactive or inconclusive.
SMILES,Nrf2 ARE act,IL-2 act,BCR signal inh,N370S GC mod,BRCA1 expr up,a7 integrin act
Cc1cc([N+](=O)[O-])ccc1NC(=O)c1cc2ccccc2o1,2.3%,0.2,?,0.0%,7.94µM*,30.8%
CCCCn1c(CCC)nc([N+](=O)[O-])c1Sc1ccc(Cl)cn1,11.2µM*,-1.7,?,-0.6%,-36.9%,-63.5%
N#Cc1c(-c2ccc(F)cc2)cc(-c2cccnc2)nc1N,-0.3%,0.0,-0.7%,nt,-7.1%,3.1%
CN(CCc1ccccc1)C(C(=O)c1ccc2c(c1)OCO2)c1nnnn1-c1ccccc1NC(=O)OC(C)(C)C (centres undefined),nt,0.5,nt,nt,nt,nt
O=C(/C=C/c1ccco1)Nc1ccc(S(=O)(=O)N2CCOCC2)cc1,11.2µM*,-0.3,5.7%,0.9%,-20.8%,0.0%
COC(=O)c1ccccc1NC(=O)COc1ccccc1C(=O)Nc1ccccc1,nt,nt,nt,nt,0.0%,nt
C/C(=N\Nc1nnc2c3ccccc3n(C)c2n1)c1ccc(C)o1,3.3%,-2.2,?,26.7%,-5.9%,-15.6%
CCNc1nc(C#N)nc(Nc2ccccc2)n1,nt,nt,nt,nt,-45.2%,nt
CCOC(=O)c1c(C)[nH]c(N=Nc2ccc(C)cc2)c1C,7.1%,-0.3,?,-11.0%,?,-18.9%
CCOC(=O)c1cnc(-c2ccccc2)nc1Oc1ccccc1,12.6µM*,-0.9,17.1%,3.3%,-47.5%,-14.7%
O=C1N/C(=C\c2ccccc2)c2ccccc21,8.91µM*,-3.0,?,2.0%,-74.5%,-14.1%
CC(C)c1ccc(NC(=O)[C@H](NC(=O)[C@@H]2Cc3ccccc3CN2)c2ccccc2)cc1,7.3%,-4.8,?,?,-1.6%,-34.3%
N#Cc1c(N)nc2c(c1N)CC(CO)O2 (centres undefined),-0.5%,-3.4,-0.5%,4.5%,0.5%,16.1%
CCc1ccc(NC(=O)Nc2ccsc2C(=O)OC)cc1,12.6µM*,0.4,?,-3.8%,54.9%,-0.5%
O=C(Nc1cc(Br)ccc1O)c1cnn2c(C(F)F)cc(C3CC3)nc12,2.51µM*,-0.5,?,10.5%,-48.3%,?
C[C@@H]1[C@H](O)C[C@@]23COC(=O)C2=CCC[C@@H]3[C@@]1(C)CC/C(=C/CO)CO,?,-1.6,22.4%,-1.5%,-19.2%,-10.1%
COCCN(C(=O)c1ccco1)c1nc(-c2ccccc2)cs1,10µM*,-1.3,?,1.0%,-7.4%,2.9%
CC(=O)C(C)Oc1ccc2c3c(c(=O)oc2c1)CCCCC3 (centres undefined),2.4%,-2.7,-0.9%,?,79.0%,-3.7%
CCCc1c(C)c2ccc(OCC(C)=O)cc2oc1=O,3.0%,-0.6,-4.3%,19.4%,5.62µM*,7.1%
O=C(N/N=C/C(Br)=C/c1ccccc1)C(O)c1ccccc1 (centres undefined),11.2µM*,0.2,-22.6%,-6.6%,52.0%,-56.6%
CN(C)CCNC(=O)c1ccc(-n2c(-c3ccccc3)cc3c2CCCC3)cc1,11.2µM*,nt,nt,nt,nt,nt
Clc1ccccc1C1=CC(c2ccco2)n2nnnc2N1 (centres undefined),?,0.2,-8.5%,?,-25.2%,-8.3%
Cn1cccc1C(=O)N/N=C/c1c(Cl)cccc1Cl,26.8%,4.0,-8.5%,-2.1%,6.31µM*,0.0%
COc1ccc(Nc2nc(-c3cccnc3)cs2)c(OC)c1,4.2%,0.4,?,2.2%,11.2µM*,21.5%
O=C(NCc1ccccn1)Nc1cccc(Cl)c1Cl,1.8%,1.4,-0.6%,-10.1%,10µM*,39.5%
SMILES,Nrf2 ARE act,IL-2 act,BCR signal inh,N370S GC mod,BRCA1 expr up,a7 integrin act
COc1ccccc1OCC(=O)Nc1c2c(nn1-c1ccccc1)CS(=O)(=O)C2,-0.1%,-2.9,-0.4%,-7.8%,24.4%,?
O=C1/C(=C\c2ccco2)SC(=S)N1c1ccc(O)cc1,15.0%,1.8,?,-11.3%,34.2%,?
Cc1cccc(NC(=O)C2C3CCCCC32)c1 (centres undefined),6.1%,0.0,?,-0.3%,10µM*,8.0%
CNC1(C)[C@H]2CC[C@H](C2)C1(C)C (some centres undefined),-1.0%,0.7,-0.3%,nt,15.1%,nt
COc1ccc(/C=C/C(=O)NCCCN2CCCC2)cc1,-0.6%,1.1,-2.2%,-7.5%,-7.9%,?
O=C(NCc1ccccn1)Nc1ccccc1Cl,0.3%,-1.1,-3.3%,-9.8%,66.3%,0.0%
CN(C(=O)C1CCC(=O)N(Cc2cccc(F)c2)C1)C1CCCCC1 (centres undefined),-0.8%,6.9,6.6%,-1.2%,7.94µM*,-54.5%
CC(C)c1nnc(NC(=O)COc2ccc3c(c2)OCO3)s1,4.5%,0.4,3.2%,-14.9%,11.2µM*,-24.5%
COc1ccc(-c2cn(Cc3ccc(C(N)=O)cc3)c(-c3ccncc3)n2)cc1,5.4%,-0.2,?,0.4%,4.47µM*,1.7%
CCOC(=O)Cn1c(=O)cc(-c2ccccc2)c2c(C)nn(C)c21,0.3%,nt,nt,nt,nt,nt
C[C@H]1C(=O)N(S(=O)(=O)c2ccccc2[N+](=O)[O-])[C@H]1c1ccc(-c2ccccc2)cc1,nt,nt,nt,-4.7%,nt,nt
Cc1[nH]c2ccccc2c1/C=C/c1cc[n+](C)cc1,-0.6%,192.4*,-0.7%,-25.7%,-61.4%,-18.0%
CCc1cc(C(=O)OC)c(NC(=O)CC2Nc3cc(C)c(C)cc3NC2=O)s1 (centres undefined),-0.2%,?,-6.2%,3.2%,1.7%,12.5%
O=C(/C=N/O)NCCCCNC(=O)/C=N/O,nt,nt,nt,9.1%[12.8 µM],nt,nt
Cc1nc(Nc2ncc3c(n2)CC(C)(C)CC3=O)nc2ccccc12,-0.2%,-1.0,nt,nt,-1.1%,22.3%
Cc1cc(OCC(=O)Nc2ccccc2N2CCOCC2)c(C(C)C)cc1Cl,0.4%,-0.7,?,nt,-22.2%,-24.6%
c1ccc(CSCc2cn3ccsc3n2)cc1,1.0%,0.7,12.9%,5.2%,8.91µM*,-14.1%
COc1cccc(C(c2c(NC(=O)c3ccccc3)sc(C)c2C)N2CCN(C)CC2)c1 (centres undefined),-0.6%,4.8,2.5%,15.8µM*,-43.5%,10.9%
O=C(N/N=C/C(Br)=C/c1ccccc1)c1ccc([N+](=O)[O-])cc1,8.91µM*,0.2,-17.3%,-3.8%,-22.1%,-49.2%
CC(=O)c1cccc(NC(=O)c2cnn3ccccc23)c1,2.7%,-2.6,?,4.6%,3.55µM*,7.9%
O=C(O)CC1SC(=O)N(CC(=O)c2ccccc2)C1=O (centres undefined),-0.6%,1.4,-0.1%,-18.3%,0.8%,-5.6%
Cc1cc(-c2sccc2C)nc(-n2cccc2)n1,5.62µM*,3.7,?,2.7%,-69.7%,-6.8%
COc1ccc(Cl)cc1NC(=S)NC(=O)c1ccc2c(c1)OCO2,0.0%,-4.9,nt,nt,-22.9%,8.9%
CC1(C)CC(=O)/C(=N/Nc2ccc(Cl)cc2)CO1,3.3%,-0.3,15.2%,-6.7%,3.55µM*,?
CCOC(=O)c1ccccc1NC(=O)CSc1nc(N)cc(=O)[nH]1,0.1%,2.0,9.3%,6.5%,-13.0%,5.9%
